Results as given in PMC6212790, “How bacterial xenogeneic silencer rok distinguishes foreign from self DNA in its resident genome”.
In all, about 33,000 sequences were measured (“e-score”: median about -0.037, highest 2% from about 0.34 on). The list comes from a sample in which the highest values are over-represented; it also holds similar and randomly drawn sequences.

target: T1, GST-Rok (full length) (Bacillus subtilis subsp. subtilis str. …, UniProt O34857 1-191); experiment: protein binding microarray; Rok is a gene silencer of Bacillus subtilis; high values mean tight binding; details: protein: recombinant; tags: GST (pTH5325, pDEST15-Magic modified); dsDNA, one strand shown
T1 sequence: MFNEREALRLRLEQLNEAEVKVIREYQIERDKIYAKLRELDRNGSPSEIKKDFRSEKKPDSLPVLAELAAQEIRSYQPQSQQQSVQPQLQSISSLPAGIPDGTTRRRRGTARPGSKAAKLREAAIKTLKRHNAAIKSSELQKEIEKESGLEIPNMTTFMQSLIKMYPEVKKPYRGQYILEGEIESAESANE
Summary of the method: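 Each has a 25-mer constant primer and a 35-mer variable part from a de Bruijn sequence of order 10, covering every non-palindromic 8-mer at least 32 times (palindromic 16). Preference for each 8-mer is given as a rank-based, unitless enrichment score (E-score). Its range runs from 0.5 (most favored) to −0.5 (most disfavored).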

| Sequence | binding signal [E-score] |
| --- | --- |
| TAAATCTA | 0.308 |
| TGTTGTAA | 0.142 |
| ACATTTAC | 0.313 |
| CAGCTGTA | 0.0605 |
| AAACTATA | 0.396 |
| ACAGAGGC | -0.125 |
| ATGTATAG | 0.244 |
| GTTAGATA | 0.241 |
| CGCGCTGA | 0.105 |
| GGTTACTA | 0.163 |
| GACGTAGC | 0.0184 |
| AAATAGTC | 0.119 |
| AACCACCT | -0.126 |
| ATATGTAG | 0.391 |
| ATAGTTAG | 0.319 |
| ATAGATTA | 0.301 |
| TAATTCCA | 0.213 |
| ACTAGAGA | -0.0107 |
| CTATAGAA | 0.275 |
| AAAGTCGC | 0.0343 |
| CAGAAGCG | -0.142 |
| AACATACA | 0.355 |
| ATGGTTAC | -0.167 |

| Sequence | binding signal [E-score] |
| --- | --- |
| CGGCGGTC | -0.184 |
| GTAAGAAA | 0.327 |
| GCCGATGA | -0.108 |
| AATATTTA | 0.325 |
| ACTTGTAC | 0.345 |
| ACATAGAC | 0.0568 |
| CTGTAGTA | 0.243 |
| CCGCGGCG | -0.19 |
| AGTATACC | 0.164 |
| AGATAGAA | 0.26 |
| AAACTATG | 0.195 |
| ATATACGA | 0.23 |
| ACTAGCGG | 0.188 |
| GCAAACAA | -0.152 |
| GATATATC | 0.39 |
| AGAACTAT | 0.381 |
| AACGGTTC | 0.108 |
| GCAACTAC | 0.308 |
| AATAGGAG | 0.0707 |
| AATACTGA | 0.188 |
| AAGCTAAG | -0.0658 |
| CAAATCTA | 0.377 |
| TAGCAGCA | 0.0346 |

| Sequence | binding signal [E-score] |
| --- | --- |
| CATATTTA | 0.324 |
| GGATAGAA | 0.171 |
| CTATTAAA | 0.116 |
| CCCGACGA | -0.104 |
| TATAGATA | 0.384 |
| GATCATTA | 0.355 |
| CGCAGACA | -0.162 |
| AATTAATA | 0.256 |
| AGTCCCAT | -0.144 |
| TAACACTA | 0.284 |
| ATTAACTC | 0.092 |
| AATAGATG | 0.261 |
| ATTCGAAA | 0.159 |
| GGATCTTA | 0.0165 |
| CTATTTCC | 0.18 |
| CTAGTATA | 0.409 |
| CGTACTAG | 0.0856 |
| CCTCGGTA | 0.0273 |
| AAATATTG | 0.295 |
| CTAGTTGA | 0.226 |
| ATACGATA | 0.366 |
| ACGCCAAT | -0.0858 |
| GACTTCTA | 0.0634 |

| Sequence | binding signal [E-score] |
| --- | --- |
| AAATATTA | 0.305 |
| ATATCTAC | 0.393 |
| CCCTCGTA | -0.134 |
| GGGGTAGA | 0.011 |
| ATAGATAG | 0.34 |
| GTCCCGGA | -0.141 |
| ATACTATA | 0.396 |
| AATTTTAC | 0.355 |
| CCAAAAAG | -0.177 |
| AGGCCGTA | -0.152 |
| AATAGCTA | 0.358 |
| CCGATCCG | -0.19 |
| GTAGCTAC | 0.436 |
| ACTACAAC | 0.293 |
| AATACATT | 0.252 |
| ACTCGCAC | -0.112 |
| CATTACCA | 0.14 |
| CGTTTGTA | 0.138 |
| AATGTACT | 0.303 |
| ATTCGCAC | -0.0552 |
| CTAAATAG | 0.172 |
| CTTTCTTC | -0.0764 |
| CTATGTAC | 0.186 |

| Sequence | binding signal [E-score] |
| --- | --- |
| ACAAACTC | 0.155 |
| AATGTTGT | 0.154 |
| AAACATAG | 0.247 |
| GCTCCTAC | -0.158 |
| ATTGGTAA | 0.265 |
| GAAATACC | 0.175 |
| TGCTGAAA | -0.0464 |
| TAATAGGA | 0.202 |
| ACGAAACT | 0.337 |
| ATATACTG | 0.391 |
| ACAAATAT | 0.402 |
| AAATTCTT | 0.0789 |
| CTAGCTAC | 0.198 |
| TACTAGTA | 0.45 |
| CGGTAGAC | -0.0961 |
| ATATAATG | 0.303 |
| ATGTAGAA | 0.423 |
| AAACTACA | 0.408 |
| CGACGCAA | 0.0906 |
